Consider 40 compounds from PubChem BioAssay (Tox21).

Records with an inconclusive call do not appear. Where a call stands in place of a potency, no number is given. Unmarked numbers belong to inactive results. Activity calls are given as the source filed them. Calls come from the whole dose curve; as a rule, active = well fitted cell-killing curve with a large enough effect in the repeat runs; inconclusive = weak or mixed curves, or effect the other way; inactive = flat fitted curve, though single readings scatter.
Potency is the fitted concentration of half-maximal effect.

The nature of one test: cAMP Responsive Elements (CRE) small molecule antagonists, cell-based qHTS assay: qHTS cell viability counter screen (AID 2060913). Note: nearly all actives have a fitted effect of over 40% in size. The settings on record: CRE-bla HEK293T viability, CellTiter-Glo luminescence, 5 h; series mostly up to 92.4 µM. The gist of the method: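 HEK293T CRE-bla, 2,000 cells/well, 18 h preincubation; cpd in DMSO + NKH477 0.25 uM final, 3 h 37 C/5% CO2; LiveBLAzer 2 h RT, then CellTiter-Glo 30 min RT, luminescence.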
Background: qHTS replaces the single test concentration by a dilution series.
With `O=C[C@@H](O)[C@H](O)[C@H](O)CO`, the Potency result was “inactive”.

Consider `CC[N+](C)(CC)CC`, for which the Potency entry is “inactive”.

Turning to `CCc1cc(C2=C(C(=O)O)N(c3ccccc3C(F)(F)F)S(=O)(=O)c3ccccc32)cc2c1OCO2`, the Potency result was “inactive”.

Consider `CC(=O)OCC1=C(C(=O)O)N2C(=O)[C@@H](NC(=O)CSc3ccncc3)[C@H]2SC1`, for which the Potency entry is “inactive”.

Turning to `Cc1c(Cl)c(=O)oc2cc(O)ccc12`, the Potency result is “inactive”.

As to `O=C(O)CCSCCC(=O)O`, the Potency entry was “inactive”.

Take `NCCCC(O)(P(=O)(O)O)P(=O)(O)O`: the Potency result was “inactive”.

On to `CC(C)n1c(/C=C/[C@@H](O)C[C@@H](O)CC(=O)O)c(-c2ccc(F)cc2)c2ccccc21`, for which the Potency entry is “inactive”.

For the compound `[Cl][Bi]([Cl])([c]1ccccc1)([c]1ccccc1)[c]1ccccc1`, the Potency was 30.5 µM (active).

Consider `CC1(CO)CN(c2ccccc2)NC1=O` (stereo not given), for which the Potency result was “inactive”.

In the case of `COCCCOCCCOC`, the Potency entry is “inactive”.

Take `Cc1cnccn1`: the Potency entry is “inactive”.

Consider `c1cc2ccc3ccc4ccc5cccc6c(c1)c2c3c4c56`, for which the viability change, negative = cytotoxic is 18.5% [at 3.27 µM].

For the compound `COc1ccc(CCN(C)CCCC(C#N)(c2cc(OC)c(OC)c(OC)c2)C(C)C)cc1OC` (stereo not given), the Potency entry was “inactive”.

For the compound `CCCCCCCCC(=O)O`, the Potency entry is “inactive”.

On to `C[Si](C)(C)C`, for which the Potency entry is “inactive”.

As for `Cc1ccc2ccc(Cl)cc2n1`, the Potency entry is “inactive”.

Take `CC(O)(P(=O)(O)O)P(=O)(O)O`: the Potency entry is “inactive”.

Turning to `CN(C)CCCN(C)C`, the viability change, negative = cytotoxic was 8.18% [at 8.39 µM].

As for `O=C(O)/C=C/c1ccc(/C=C/C(=O)O)cc1`, the Potency entry is “inactive”.

With `CCNC(=O)NCc1cccc(Cl)c1`, the Potency entry is “inactive”.

With `CC(=O)c1ccc2c(c1)CCCC2`, the Potency entry was “inactive”.

Take `CC/C=C\CCOC(C)=O`: the Potency entry was “inactive”.

In the case of `C/C=C/C=N/NC(=O)c1ccncc1`, the Potency entry is “inactive”.

`C[C@H]1COc2c(C3(N)CC3)c(F)cc3c(=O)c(C(=O)O)cn1c23`: the Potency entry is “inactive”.

With `CC/C=C\CCO`, the Potency entry is “inactive”.

Regarding `O=c1[nH]nnc2ccccc12`, the Potency result was “inactive”.

`COC(=O)c1ccc(NC(C)=O)cc1OC`: the Potency entry was “inactive”.

Take `CN1CCCCC1CCN1c2ccccc2Sc2ccc(S(C)=O)cc21` (stereo not given): the Potency entry was “inactive”.

Consider `CC(C)CC(C)(O)C#CC(C)(O)CC(C)C` (stereo not given), for which the Potency entry is “inactive”.

For the compound `CC(C)c1ccccc1C(C)C`, the Potency entry was “inactive”.

On to `O=Cc1ccc(F)cc1`, for which the Potency entry was “inactive”.

`Cc1cc(C)cc(O)c1`: the Potency result was “inactive”.

For the compound `Cl[Si](Cl)(c1ccccc1)c1ccccc1`, the Potency result was “inactive”.

In the case of `CCCCC(CC)COC(=O)CCCCC(=O)OCc1ccccc1` (stereo not given), the Potency entry was “inactive”.

For `NCCNCCNCCNCCN`, the Potency result was “inactive”.

Regarding `COc1cc(/C=C/C(=O)O[C@H]2CC[C@]34C[C@]35CC[C@]3(C)[C@@H]([C@H](C)CCC=C(C)C)CC[C@@]3(C)[C@@H]5CC[C@H]4C2(C)C)ccc1O`, the Potency entry is “inactive”.

With `COc1ccc(N)c(OC)c1`, the Potency result was “inactive”.

On to `Cc1cc(O)c(C(C)(C)C)cc1C(C)(C)C`, for which the Potency is 43.3 µM (active).

Consider `COc1cccc(OC)c1O`, for which the Potency entry is “inactive”.

Another test is described as follows: cAMP Responsive Elements (CRE) small molecule agonists, cell-based qHTS assay: qHTS cell viability counter screen (AID 2060914). Note: nearly all actives have a fitted effect of over 50% in size. To be noted: CRE-bla HEK293T viability, CellTiter-Glo luminescence, 5 h; series mostly up to 92.4 µM. The gist of the method: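 Cells are seeded and incubated 18 h, treated with compounds in DMSO for 3 h, read for the bla reporter, then given CellTiter-Glo; luminescence is measured after 30 min at room temperature.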
Consider `O=C[C@@H](O)[C@H](O)[C@H](O)CO`, for which the Potency result is “inactive”.

`CC[N+](C)(CC)CC`: the Potency result is “inactive”.

Regarding `CCc1cc(C2=C(C(=O)O)N(c3ccccc3C(F)(F)F)S(=O)(=O)c3ccccc32)cc2c1OCO2`, the Potency result is “inactive”.

As to `CC(=O)OCC1=C(C(=O)O)N2C(=O)[C@@H](NC(=O)CSc3ccncc3)[C@H]2SC1`, the Potency entry is “inactive”.

Turning to `Cc1c(Cl)c(=O)oc2cc(O)ccc12`, the Potency result was “inactive”.

`O=C(O)CCSCCC(=O)O`: the Potency entry was “inactive”.

`NCCCC(O)(P(=O)(O)O)P(=O)(O)O`: the Potency result is “inactive”.

In the case of `CC(C)n1c(/C=C/[C@@H](O)C[C@@H](O)CC(=O)O)c(-c2ccc(F)cc2)c2ccccc21`, the Potency result was “inactive”.

For the compound `[Cl][Bi]([Cl])([c]1ccccc1)([c]1ccccc1)[c]1ccccc1`, the Potency is 43 µM (active).

As to `CC1(CO)CN(c2ccccc2)NC1=O` (stereo not given), the Potency result was “inactive”.

As to `COCCCOCCCOC`, the Potency result is “inactive”.

`Cc1cnccn1`: the Potency entry is “inactive”.

Turning to `c1cc2ccc3ccc4ccc5cccc6c(c1)c2c3c4c56`, the activity change, negative = cytotoxicity is -0.0627% [at 3.27 µM].

On to `COc1ccc(CCN(C)CCCC(C#N)(c2cc(OC)c(OC)c(OC)c2)C(C)C)cc1OC` (stereo not given), for which the Potency entry is “inactive”.

Take `CCCCCCCCC(=O)O`: the Potency result was “inactive”.

As for `C[Si](C)(C)C`, the Potency result is “inactive”.

With `Cc1ccc2ccc(Cl)cc2n1`, the Potency result is “inactive”.

Take `CC(O)(P(=O)(O)O)P(=O)(O)O`: the Potency result is “inactive”.

`CN(C)CCCN(C)C`: the activity change, negative = cytotoxicity was -2.69% [at 8.39 µM].

Regarding `O=C(O)/C=C/c1ccc(/C=C/C(=O)O)cc1`, the Potency entry was “inactive”.

Take `CCNC(=O)NCc1cccc(Cl)c1`: the Potency entry was “inactive”.

On to `CC(=O)c1ccc2c(c1)CCCC2`, for which the Potency result is “inactive”.

As to `CC/C=C\CCOC(C)=O`, the Potency entry is “inactive”.

Regarding `C/C=C/C=N/NC(=O)c1ccncc1`, the Potency result is “inactive”.

Take `C[C@H]1COc2c(C3(N)CC3)c(F)cc3c(=O)c(C(=O)O)cn1c23`: the Potency result was “inactive”.

For `CC/C=C\CCO`, the Potency result is “inactive”.

Regarding `O=c1[nH]nnc2ccccc12`, the Potency entry is “inactive”.

For `COC(=O)c1ccc(NC(C)=O)cc1OC`, the Potency result is “inactive”.

As for `CN1CCCCC1CCN1c2ccccc2Sc2ccc(S(C)=O)cc21` (stereo not given), the Potency result is “inactive”.

As for `CC(C)CC(C)(O)C#CC(C)(O)CC(C)C` (stereo not given), the Potency entry is “inactive”.

Turning to `CC(C)c1ccccc1C(C)C`, the Potency result is “inactive”.

On to `O=Cc1ccc(F)cc1`, for which the Potency result was “inactive”.

For `Cc1cc(C)cc(O)c1`, the Potency entry was “inactive”.

On to `Cl[Si](Cl)(c1ccccc1)c1ccccc1`, for which the Potency result is “inactive”.

As to `CCCCC(CC)COC(=O)CCCCC(=O)OCc1ccccc1` (stereo not given), the Potency result is “inactive”.

With `NCCNCCNCCNCCN`, the Potency result is “inactive”.

In the case of `COc1cc(/C=C/C(=O)O[C@H]2CC[C@]34C[C@]35CC[C@]3(C)[C@@H]([C@H](C)CCC=C(C)C)CC[C@@]3(C)[C@@H]5CC[C@H]4C2(C)C)ccc1O`, the Potency result is “inactive”.

For the compound `COc1ccc(N)c(OC)c1`, the Potency result is “inactive”.

Turning to `Cc1cc(O)c(C(C)(C)C)cc1C(C)(C)C`, the Potency is 48.6 µM (active).

`COc1cccc(OC)c1O`: the Potency result is “inactive”.
